Common to all, as to details: mRNA level, 48 h; actives raise or lower the signal
Read-out in experiment [1]: Cytochrome P450 7A1 (Homo sapiens) (UniProt P22680)
Nature of the experiment: LTEA_HepaRG_CYP7A1: Life Technologies and Expression Analysis (LTEA) Assay for Cytochrome P450 7A1 (CYP7A1) using HepaRG (AID 2283496). The method in brief: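 HepaRG cells plated 48 h, then switched to serum-free induction medium and exposed in duplicate for 48 h to 8-point half-log series from 100 uM in 0.5% DMSO. CYP7A1 mRNA by qRT-PCR (TaqMan), normalized to ACTB/GAPDH/POLR2A; bidirectional fit versus DMSO.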

Read-out in experiment [2]: Glutathione S-Transferase (GSTA2), GSTA2 (gene 2939)
Nature of the experiment: LTEA_HepaRG_GSTA2: Life Technologies and Expression Analysis (LTEA) Assay for Glutathione S-Transferase (GSTA2) using HepaRG (AID 2283497). In outline:
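Human HepaRG cells, plated 48 h, then exposed in serum-free induction medium for 48 h to eight half-log concentrations up to 100 uM in 0.5% DMSO, duplicate. GSTA2 mRNA by qRT-PCR, normalized to ACTB/GAPDH/POLR2A; bidirectional fit versus DMSO.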

Read-out in experiment [3]: Glutamate-cysteine ligase catalytic (GCLC), GCLC (gene 2729)
The experiment in a line: LTEA_HepaRG_GCLC: Life Technologies and Expression Analysis (LTEA) Assay for Glutamate-cysteine ligase catalytic (GCLC) using HepaRG (AID 2283498). In outline: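 Differentiated human HepaRG cells, plated 48 h then switched to serum-free induction medium, were exposed in duplicate for 48 h to 8 half-log concentrations topping at 100 uM in 0.5% DMSO. GCLC mRNA was quantified by qRT-PCR against ACTB, GAPDH and POLR2A.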

Read-out in experiment [4]: growth arrest and DNA damage 45 (GADD45G), GADD45G (gene 10912)
The experiment in a line: LTEA_HepaRG_GADD45G: Life Technologies and Expression Analysis (LTEA) Assay for growth arrest and DNA damage 45 (GADD45G) using HepaRG (AID 2283499). The method in brief:
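Differentiated human HepaRG cells, 48 h post-plating, exposed 48 h in serum-free induction medium to 8 half-log concentrations (top 100 uM, 0.5% DMSO) in duplicate. GADD45G mRNA measured by Fluidigm TaqMan qRT-PCR, normalized to ACTB, GAPDH, POLR2A; bidirectional fit versus DMSO.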

Read-out in experiment [5]: Glutamate-cysteine ligase regulatory (GCLM), GCLM (gene 2730)
The experiment in a line: LTEA_HepaRG_GCLM: Life Technologies and Expression Analysis (LTEA) Assay for Glutamate-cysteine ligase regulatory (GCLM) using HepaRG (AID 2283500). In outline: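 Differentiated HepaRG cells exposed 48 h in serum-free induction medium to eight half-log concentrations up to 100 uM (0.5% DMSO). GCLM mRNA by TaqMan qRT-PCR, normalized to ACTB, GAPDH and POLR2A; bidirectional fit versus DMSO.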

Read-out in experiment [6]: Glutathione S-transferase M3 (GSTM3), GSTM3 (gene 2947)
The experiment in a line: LTEA_HepaRG_GSTM3: Life Technologies and Expression Analysis (LTEA) Assay for Glutathione S-transferase M3 (GSTM3) using HepaRG (AID 2283501). In outline: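 Differentiated human HepaRG cells were exposed in duplicate for 48 h in serum-free induction medium, 8 points from 100 uM top in half-log steps, 0.5% DMSO. GSTM3 mRNA was measured by TaqMan qRT-PCR, normalized to ACTB, GAPDH and POLR2A; bidirectional fit versus DMSO.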

Read-out in experiment [7]: Heat shock 70 kDa protein 1 (HSPA1A), gene 3303
The experiment in a line: LTEA_HepaRG_HSPA1A: Life Technologies and Expression Analysis (LTEA) Assay for Heat shock 70 kDa protein 1 (HSPA1A) using HepaRG (AID 2283502). In outline: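 Human HepaRG cells in serum-free induction medium were exposed in duplicate for 48 h to 8 half-log concentrations, highest 100 uM, in 0.5% DMSO. HSPA1A mRNA read by TaqMan qRT-PCR, normalized to ACTB, GAPDH, POLR2A, fitted bidirectionally against DMSO.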

Read-out in experiment [8]: Hypoxia-inducible factor 1-alpha (Homo sapiens) (UniProt Q16665)
The experiment in a line: LTEA_HepaRG_HIF1A: Life Technologies and Expression Analysis (LTEA) Assay for Hypoxia-inducible factor 1 (HIF1A) Trancription factor using HepaRG (AID 2283503). The method in brief: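 Differentiated HepaRG cells in serum-free induction medium exposed 48 h, in duplicate, to 8-point half-log series from 100 uM in 0.5% DMSO. HIF1A mRNA measured by TaqMan qRT-PCR, normalized to ACTB/GAPDH/POLR2A, fitted bidirectionally versus DMSO.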

Read-out in experiment [9]: 3-Hydroxy-3-Methylglutaryl-CoA Synthase 2 (HMGCS2), HMGCS2 (gene 3158)
The experiment in a line: LTEA_HepaRG_HMGCS2: Life Technologies and Expression Analysis (LTEA) Assay for 3-Hydroxy-3-Methylglutaryl-CoA Synthase 2 (HMGCS2) using HepaRG (AID 2283504). The method in brief: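 Human HepaRG cells in serum-free induction medium were exposed in duplicate for 48 h to 8-point half-log series from 100 uM top in 0.5% DMSO. HMGCS2 mRNA measured by TaqMan qRT-PCR, normalised to ACTB, GAPDH, POLR2A; bidirectional fit versus DMSO.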

Read-out in another experiment: HGF (gene 3082)
Nature of the experiment: LTEA_HepaRG_HGF: Life Technologies and Expression Analysis (LTEA) Assay for Hepatocyte Growth Facto (HGF) using HepaRG (AID 2283505). In outline:
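Differentiated HepaRG cells in serum-free induction medium exposed 48 h in duplicate, 8 half-log concentrations from 100 uM in 0.5% DMSO. HGF mRNA by qRT-PCR, normalised to ACTB, GAPDH, POLR2A; bidirectional fitting.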

Broadly, the AC50 is the concentration at which the activity in the assay is half-maximal.

The source made the active and inactive calls. The calls were made as follows: active = hit-call score of the fitted dose curve at least 0.9, where 1 is the maximum; inactive = score below 0.9.

Hypoxia-inducible factor 1-alpha (Homo sapiens), sequence (Q16665 whole entry, looked up): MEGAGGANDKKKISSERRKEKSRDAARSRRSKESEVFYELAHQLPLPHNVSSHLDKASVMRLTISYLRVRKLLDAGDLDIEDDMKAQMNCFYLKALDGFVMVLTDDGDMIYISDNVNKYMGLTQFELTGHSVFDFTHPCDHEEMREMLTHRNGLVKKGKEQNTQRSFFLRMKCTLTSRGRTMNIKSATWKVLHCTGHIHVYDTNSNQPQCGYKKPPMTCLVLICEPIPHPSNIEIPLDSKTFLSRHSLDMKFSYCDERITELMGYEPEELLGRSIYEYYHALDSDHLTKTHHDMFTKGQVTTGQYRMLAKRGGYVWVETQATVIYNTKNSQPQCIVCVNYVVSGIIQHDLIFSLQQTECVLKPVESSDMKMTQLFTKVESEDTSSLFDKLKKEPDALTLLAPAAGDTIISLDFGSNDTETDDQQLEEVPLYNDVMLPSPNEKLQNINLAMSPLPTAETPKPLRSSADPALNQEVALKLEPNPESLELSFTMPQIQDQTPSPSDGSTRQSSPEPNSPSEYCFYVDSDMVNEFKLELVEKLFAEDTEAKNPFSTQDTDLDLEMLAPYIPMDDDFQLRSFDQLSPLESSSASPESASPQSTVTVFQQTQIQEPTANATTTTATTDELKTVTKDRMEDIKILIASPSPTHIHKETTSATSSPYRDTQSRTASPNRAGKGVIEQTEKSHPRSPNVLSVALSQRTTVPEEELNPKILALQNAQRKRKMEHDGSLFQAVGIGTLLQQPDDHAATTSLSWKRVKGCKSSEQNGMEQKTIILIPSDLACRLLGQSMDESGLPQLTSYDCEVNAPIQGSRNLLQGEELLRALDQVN

As to `CCCCN(CCCC)CCCC`, the molecule was called inactive in [1], in [2], in experiment [3], in experiment [4], in experiment [5] and in experiment [6]. For the same molecule, the call (in [7]; in experiment [8]; in experiment [9]; with HGF (gene 3082)) was inactive.

As for `O=C(O)Cc1ccccc1Nc1c(Cl)cccc1Cl`, the AC50 in experiment [1] is 1.24 µM (active). Moreover, the call in experiment [2], in experiment [3], in experiment [4], in experiment [5], in experiment [6] and in experiment [7] was inactive. Further, the outcome (in experiment [8]; in [9]; with HGF (gene 3082)) was inactive.

Regarding `FC(F)(F)C(F)(F)C(F)(F)C(F)(F)C(F)(F)C(F)(F)CCI`, the molecule was classed as inactive in experiment [1], in [2], in experiment [3], in [4], in experiment [5] and in experiment [6]. Moreover, the outcome (in experiment [7]; in [8]; in experiment [9]; with HGF (gene 3082)) was inactive.

As for `CNC(=O)[C@H]1O[C@@H](n2cnc3c(NCc4cc(Cl)ccc4OCc4cc(C)no4)ncnc32)[C@H](O)[C@@H]1N`, the result in experiment [1], in experiment [2], in [3], in [4], in [5] and in experiment [6] was inactive. In addition, the outcome (in experiment [7]; in [8]; in experiment [9]; in the experiment with HGF (gene 3082)) was inactive.

As for `c1cc(-c2ccncc2)ccn1`, the molecule was called inactive in experiment [1], in [2], in experiment [3], in [4], in [5] and in [6]. Further, the molecule was classed as inactive (in [7]; in experiment [8]; in [9]; in the experiment with HGF (gene 3082)).

With `CC(=O)OC/C=C(\C)CCC=C(C)C`, the result in experiment [1], in experiment [2], in [3], in experiment [4], in experiment [5] and in experiment [6] was inactive. In addition, the result (in experiment [7]; in experiment [8]; in [9]; with HGF (gene 3082)) was inactive.

Turning to `COCCOC[C@H](CC1(C(=O)NC2CCC(C(=O)O)CC2)CCCC1)C(=O)Oc1ccc2c(c1)CCC2` (stereo partly specified), the outcome in [1], in [2], in experiment [3], in [4], in experiment [5] and in experiment [6] was inactive. Moreover, the result (in experiment [7]; in experiment [8]; in [9]; in the experiment with HGF (gene 3082)) was inactive.

For the molecule `Cc1nc(C)nc(N2C[C@@H](C)N(c3ccnc([C@@H](C)O)n3)[C@@H](C)C2)n1`, the result in [1], in experiment [3], in [4], in experiment [5], in [6] and in experiment [7] was inactive. The outcome in experiment [8] and in experiment [9] was inactive. The AC50 is 25 µM (active) in experiment [2] and 15.3 µM (active) in the experiment with HGF (gene 3082).

As to `Cc1nc(-c2ccc3c(c2)CCN(CCC2CCC(NC(=O)/C=C/c4ccc(F)cc4)CC2)CC3)no1` (stereo unspecified), the molecule was classed as inactive in [1], in experiment [2], in experiment [3], in experiment [5], in experiment [6] and in [7]. Also, the outcome (in [8]; in [9]; with HGF (gene 3082)) was inactive.

For the molecule `CC1=C(/C=C/C(C)=C/C=C/C(C)=C/CO)C(C)(C)CCC1`, the AC50 is 21.9 µM (active) in experiment [1], 52.2 µM (active) in [2] and 68.4 µM (active) in [7]. Besides, the call (in [3]; in [5]; in [6]; in experiment [8]; in experiment [9]; in the experiment with HGF (gene 3082)) was inactive.

For `Clc1cc(Cl)c(Cl)cc1Cl`, the result in experiment [1], in experiment [2], in experiment [3], in [5], in experiment [6] and in [7] was inactive. Moreover, the call (in [8]; in experiment [9]; with HGF (gene 3082)) was inactive.

With `Cc1ccc(C)c(O)c1C`, the molecule was called inactive in experiment [1], in experiment [2], in experiment [3], in [5], in [6] and in [7]. The result (in experiment [8]; in experiment [9]; with HGF (gene 3082)) was inactive.

For the molecule `Oc1ccc2ccccc2c1N=Nc1ccccc1`, the AC50 in experiment [1] is 16.3 µM (active); in experiment [2], 3.38 µM (active); in [3], 5.52 µM (active); in experiment [5] it was 24.6 µM (active); in [9] it was 14.8 µM (active). The result (in [6]; in experiment [7]; in experiment [8]; with HGF (gene 3082)) was inactive.

Take `O=C(O)CCCCC(=O)O`: the call in experiment [1], in [2], in [3], in experiment [4], in experiment [5] and in experiment [6] was inactive. Further, the outcome (in experiment [7]; in experiment [8]; in [9]; with HGF (gene 3082)) was inactive.

Consider `CCCCCCCCCCO`, for which the molecule was called inactive in experiment [1], in experiment [2], in experiment [3], in [5], in [6] and in experiment [7]. Further, the molecule was classed as inactive (in experiment [8]; in experiment [9]; in the experiment with HGF (gene 3082)).

For the molecule `Cc1oc(-c2ccccc2)nc1CCOc1cccc2c1ccn2CCC(=O)O`, the AC50 in experiment [1] is 82.3 µM (active); in experiment [2], 81.5 µM (active); in experiment [3] it was 50 µM (active); in experiment [5], 75.8 µM (active); in experiment [6], 9.92 µM (active); in experiment [9], 83.2 µM (active). Moreover, the molecule was called inactive (in [7]; in experiment [8]; in the experiment with HGF (gene 3082)).

As for `Cc1ccccc1Cl`, the molecule was called inactive in experiment [1], in experiment [2], in experiment [3], in [5], in experiment [6] and in experiment [7]. In addition, the result (in experiment [8]; in experiment [9]; in the experiment with HGF (gene 3082)) was inactive.

`C[Si]1(C)O[Si](C)(C)O[Si](C)(C)O[Si](C)(C)O1`: the molecule was classed as inactive in experiment [1], in experiment [2], in [3], in [4], in experiment [5] and in [6]. The outcome (in [7]; in [8]; in experiment [9]; with HGF (gene 3082)) was inactive.

In the case of `CN1CCN(Cc2cc(-c3ccc4[nH]c(=O)oc4c3)co2)[C@@H](c2ccc(F)cc2)C1`, the result in experiment [1], in [3], in [5], in [6], in experiment [7] and in experiment [8] was inactive. In addition, the molecule was called inactive (in experiment [9]; in the experiment with HGF (gene 3082)). For the same molecule, the AC50 is 12.2 µM (active) in experiment [2] and 71.9 µM (active) in [4].

As for `COc1ccc(S(=O)(=O)N2C(=O)[C@@](c3ccccc3OC)(N3C[C@H](O)C[C@H]3C(=O)N(C)C)c3cc(Cl)ccc32)c(OC)c1`, the AC50 is 21 µM (active) in experiment [1]; 25 µM (active) in experiment [2]; 13 µM (active) in [3]; 16.5 µM (active) in experiment [4]; 78.6 µM (active) in experiment [5]; 19.5 µM (active) in [6]. Further, the AC50 in experiment [7] was 83 µM (active); in experiment [8], 69.1 µM (active); in [9], 15.8 µM (active); with HGF (gene 3082), 85.5 µM (active).

In the case of `O=c1c(O)c(-c2ccc(O)c(O)c2)oc2cc(O)cc(O)c12`, the molecule was called inactive in experiment [1], in experiment [2], in experiment [3], in experiment [4], in experiment [5] and in experiment [6]. Moreover, the molecule was called inactive (in experiment [7]; in experiment [9]; with HGF (gene 3082)).

Source of the values: PubChem BioAssay (EPA / NIEHS).
